The list is not random: actives were taken first. Their share in the collection is about 4.6%.
D1 PAM: Potentiators of Human D1 Dopamine Receptor: qHTS. D(1A) dopamine receptor (Homo sapiens), P21728. HEK293 TREx D1 cells, calcium flux, dopamine EC20 potentiation. potentiation, % at 10 µM. 360,000 compounds, 0.036% hits. AID 504651, 2011; in the data active = potentiation above about 30%; also: 0% is about no effect
D1 agonist: Allosteric Agonists of the Human D1 Dopamine Receptor: qHTS; D(1A) dopamine receptor (Homo sapiens), P21728; HEK293 T-REx D1 cells, calcium flux, agonist mode; activation, % at 2 µM; 360,000 compounds, 1% hits; AID 504660, 2011; in the data active = activation above about 30%; also: 0% is about no effect
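Tetracycline-induced HEK293 TREx D1 cells, force-coupled to calcium signalling, were dye-loaded with a no-wash calcium kit. Compound was pin-added after a 10 s baseline. Fluorescence was read kinetically at 1 cycle/s for 180 s, with calcium rises flagged as agonism.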
D1 antagonist: Antagonist of Human D 1 Dopamine Receptor: qHTS; D(1A) dopamine receptor (Homo sapiens), P21728; HEK293 TREx D1 cells, calcium flux, dopamine EC80; stronger effect = lower value; activity change, negative = inhibition, % at 10 µM; 360,000 compounds, 3.2% hits; AID 504652, 2011; in the data active = activity change below about -30%; also: % is scaled to controls: 0 for no effect and ±100 for the full control effect
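Using tetracycline-induced force-coupled D1 Hek293 cells and a calcium dye, signals were followed for 180 s after compound, then for 180 s after EC80 dopamine, to detect inhibitors.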
Epigenetic derep: Quantitative High-Throughput Screen for Regulators of Epigenetic Control; Potency, µM (highest dose often 53.9 µM), inactives show at the top dose GFP activation, most hits filed as activators; 280,000 compounds, 0.2% hits; murine LDR cells, GFP reporter derepression, 30 h; AID 1865, 2009; also: potency is read from the fitted curve at half-maximal effect; % of control where 0% means no effect; nearly all actives have a fitted effect of over 60% in size
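Readout is the number of GFP-expressing murine LDR cells, counted by cytometry following washing. Cells were treated with compound for 30 h at 37 C; the stably integrated CMV-GFP locus is normally silent.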
TRHR agonist-1: qHTS for Small Molecule Agonists and Allosteric Enhancers of Human TRH Receptor: Primary Screen for Agonists; Thyrotropin-releasing hormone receptor (Homo sapiens), P34981; TRHR cells, calcium flux fluo-8, FDSS agonist mode; 360,000 compounds, 0.18% hits; activation, % at 2 µM; in the data active = activation above about 30%; also: 0% is about no effect
Target sequence (P34981 whole entry, looked up): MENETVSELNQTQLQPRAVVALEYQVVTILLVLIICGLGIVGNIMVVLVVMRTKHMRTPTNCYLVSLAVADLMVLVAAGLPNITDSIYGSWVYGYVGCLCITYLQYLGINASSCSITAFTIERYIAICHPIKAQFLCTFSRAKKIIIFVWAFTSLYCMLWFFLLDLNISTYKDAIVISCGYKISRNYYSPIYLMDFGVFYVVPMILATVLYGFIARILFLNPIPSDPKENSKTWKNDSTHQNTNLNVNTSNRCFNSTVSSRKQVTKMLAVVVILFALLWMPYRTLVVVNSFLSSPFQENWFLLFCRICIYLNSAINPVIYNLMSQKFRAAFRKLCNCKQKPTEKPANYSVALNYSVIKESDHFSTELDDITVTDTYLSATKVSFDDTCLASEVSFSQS
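Agonist-mode FDSS calcium read (Ex 480/Em 530, 1 s cycles) in 1536-well TRHR cells with fluo-8 dye, after 10-cycle baseline and 23 nL compound addition; TRH at EC20 (10 nM final) added afterwards for the enhancer phase.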
TRHR enhancer-1: qHTS for Small Molecule Agonists and Allosteric Enhancers of Human TRH Receptor: Primary Screen for Enhancers; TRHR cells, fluo-8 calcium fluorescence, EC20 TRH enhancement; enhancement, % at 2 µM; 360,000 compounds, 0.66% hits; AID 493056, 2011; in the data active = enhancement above about 30%; also: 0% is about no effect
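TRHR-expressing cells loaded with fluo-8 calcium dye were read kinetically (ex 480/em 530) during compound addition, then stimulated with an EC20 of TRH (10 nM final). Enhancement of the Gq-mediated intracellular calcium response was scored.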
TRHR enhancer-2: qHTS for Small Molecule Agonists and Allosteric Enhancers of Human TRH Receptor: Confirmation Screen for Enhancers. shares compounds with TRHR enhancer-1. TRH receptor cell assay, enhancer confirmation qHTS. activity change, negative = inhibition, % at 46.1 µM. 970 tested, under 10 active. AID 493076, 2011;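 also: compound effect scored on response to added TRH at EC20 of 10 nM; 0% is about no effect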
TRHR agonist-2: qHTS for Small Molecule Agonists and Allosteric Enhancers of Human TRH Receptor: Confirmation Screen for Agonists; shares compounds with TRHR enhancer-1; 970 compounds, 8% hits; AID 493078, 2011; TRHR-expressing cells, agonist activation read-out; Potency, µM (doses to about 46.1 µM), without a hit: at the highest dose activation, usual class: activators; also: potency is read from the fitted curve at half-maximal effect; 0% is about no effect; nearly all actives have a fitted effect of over 75% in size
The depositor's hits bear a star; ? = inconclusive; . = no result given; [ ] = remark or other dose. Unless noted, calls follow the shape of the dose curve; as a rule, active = well fitted curve in the direction sought with a large enough effect; inconclusive = small, poorly fitted or top-dose-only effect, or another doubt; inactive = no such curve, though single readings can be large; an effect the other way counts as inactive or inconclusive.

SMILES	D1 PAM	D1 agonist	D1 antagonist	Epigenetic derep	TRHR agonist-1	TRHR enhancer-1	TRHR enhancer-2	TRHR agonist-2
CC1(C)Oc2ccc(C(=O)NC3CCCCC3)cc2N(CC#N)C1=O	-1.8	4.0	8.0	.	-0.4	46.4*	0.7	7.0%
CC(=O)Nc1ccc(C(=O)NC2CCSc3ccccc32)cc1 (centres undefined)	-8.2	0.6	-15.9	.	0.1	-1.0	.	.
COc1ccccc1N=Nc1ccc(O)c2ncccc12	4.3	0.3	10.5	.	-0.7	7.5	.	.
Cc1ccc(-c2nc3ncccc3o2)cc1NC(=O)COc1ccc(C(C)C)cc1	1.8	6.9	14.4	6.8%	-0.1	8.1	.	.
Cc1ccc(CCNC(=O)CS(=O)Cc2nc(-c3ccccc3C)oc2C)cc1 (centres undefined)	-2.9	2.0	-10.2	-1.1%	-0.1	-5.2	.	.
COc1ccc([C@@H]2[C@@H](O)[C@H](O)[C@@H](C)N2C)cc1OC	.	.	.	-0.1%	.	.	.	.
Cc1cnc2c(c1SCC(=O)Nc1ccc(F)cc1F)c(=O)n(C)c(=O)n2C	-0.5	-0.6	.	6.9%	-0.2	-2.6	.	.
Cc1ccc2[nH]c(=O)c3cc(C(=O)NCCc4ccc(Cl)cc4)sc3c2c1	-1.1	3.5	-24.6	15.0%	2.5	57.2*	2.8	0.6%
O=C1c2ccccc2C(O)N1c1ccccc1 (centres undefined)	-0.6	1.6	3.0	.	30.7*	-2.9	3.6	-0.5%
COc1ccc(NC(=O)COC(=O)c2ccc(N3CCCC3=O)cc2)cc1OC	-8.1	3.5	11.6	-1.2%	0.3	43.4*	4.0	-0.6%
Cc1ccc(S(=O)(=O)N[C@@H](CCc2ccccc2)CC(=O)C(C)(C)C)cc1	.	.	.	0.0%[10.1 µM]	.	.	.	.
COc1cccc(C2=NC(C)(C)NC(c3ccccc3O)C2)c1 (centres undefined)	3.7	2.4	-20.4	9.7%	0.8	41.9*	0.4	-0.4%
COC(=O)c1nn(-c2ccccc2)c(=O)cc1O	0.8	1.2	4.8	1.1%	0.3	-9.0	.	.
NC(=O)c1ccc[n+]([C@H]2O[C@@H](COP(=O)([O-])OP(=O)(O)OC[C@H]3O[C@@H](n4cnc5c(N)ncnc54)[C@H](O)[C@@H]3O)[C@H](O)[C@@H]2O)c1	22.8	189.5*	19.6	.	26.7	8.8	-0.7	?
CCOc1ccc(NC(=O)Cn2nc3c(cc2=O)CC(C)CC3)cc1 (centres undefined)	-1.4	-0.1	-8.4	0.0%	-0.3	-0.7	.	.
N#Cc1ccc(CN2C(=O)c3ccccc3Sc3ccc(C(=O)OCc4ccco4)cc32)cc1	-3.0	4.8	-16.9	-1.7%	0.5	-0.9	.	.

High-throughput results: PubChem, National Center for Advancing Translational Sciences (NCATS)
